According to the supplement of paper PMC10849652:
The full data set covers some 7,900 targets. This sample favours those with a hit. About 0.6% of all pairs of compound and target were hits. Unmarked numbers belong to inactive results.

compound: Cc1cc(SCc2sc(-c3ccc(C(F)(F)F)cc3)nc2C)ccc1OCC(=O)O; experiment: log2 fold change, soluble protein after heating vs DMSO (PISA); higher = thermal stabilisation; K562 cells, 10 uM, 30 min; active = over 0.2 and 3.5 SD of the protein, either way, in both replicates (recomputed)
Outline: (§1)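 Values are thermal stability changes relative to control samples and are taken from duplicates. They are stated as log2 fold changes. Before quantification by TMTpro 16plex LC-MS/MS with equalised channel sums, K562 cells at 2×10^6 cells/mL were treated with 10 μM compound for 30 min, heated in aliquots for 3 min across 48°C-58°C, pooled, extracted in PBS with 0.5% NP-40 at 4°C, and centrifuged at 21,000xg for 90 min to give the soluble supernatant.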

UniProt P36406, sequence (P36406 whole entry, looked up): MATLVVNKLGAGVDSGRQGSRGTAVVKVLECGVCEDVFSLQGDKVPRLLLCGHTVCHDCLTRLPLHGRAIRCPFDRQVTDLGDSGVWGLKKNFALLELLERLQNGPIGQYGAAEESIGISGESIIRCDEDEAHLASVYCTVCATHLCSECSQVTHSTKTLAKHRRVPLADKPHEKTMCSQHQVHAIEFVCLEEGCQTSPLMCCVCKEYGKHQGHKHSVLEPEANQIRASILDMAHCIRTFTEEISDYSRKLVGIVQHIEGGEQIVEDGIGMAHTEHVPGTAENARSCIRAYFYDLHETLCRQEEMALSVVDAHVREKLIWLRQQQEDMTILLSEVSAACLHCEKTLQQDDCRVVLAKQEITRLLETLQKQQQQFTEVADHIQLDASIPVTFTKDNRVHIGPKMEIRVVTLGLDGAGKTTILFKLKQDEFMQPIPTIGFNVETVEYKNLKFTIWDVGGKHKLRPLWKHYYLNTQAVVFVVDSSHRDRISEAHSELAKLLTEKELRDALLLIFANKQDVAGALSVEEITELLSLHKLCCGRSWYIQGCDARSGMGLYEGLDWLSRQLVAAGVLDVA
UniProt Q96DX7, sequence (Q96DX7 whole entry, looked up): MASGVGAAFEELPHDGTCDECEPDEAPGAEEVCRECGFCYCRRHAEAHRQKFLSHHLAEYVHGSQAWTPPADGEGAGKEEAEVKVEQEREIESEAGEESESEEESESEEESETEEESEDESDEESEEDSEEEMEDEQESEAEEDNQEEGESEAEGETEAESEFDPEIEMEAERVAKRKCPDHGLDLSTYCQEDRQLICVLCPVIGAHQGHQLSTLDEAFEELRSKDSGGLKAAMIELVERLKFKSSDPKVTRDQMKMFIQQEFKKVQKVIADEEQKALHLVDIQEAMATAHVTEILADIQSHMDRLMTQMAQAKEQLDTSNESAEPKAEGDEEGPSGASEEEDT
UniProt A6NIH7, sequence (A6NIH7 whole entry, looked up): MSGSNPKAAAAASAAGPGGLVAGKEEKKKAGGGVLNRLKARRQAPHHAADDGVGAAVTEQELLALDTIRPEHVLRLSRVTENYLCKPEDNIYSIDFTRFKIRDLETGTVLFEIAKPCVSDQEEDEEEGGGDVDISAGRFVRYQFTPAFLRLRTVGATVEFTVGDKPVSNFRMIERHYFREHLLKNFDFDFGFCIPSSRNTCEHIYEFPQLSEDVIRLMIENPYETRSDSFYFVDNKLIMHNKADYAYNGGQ
UniProt Q8IWA0, sequence (Q8IWA0 whole entry, looked up): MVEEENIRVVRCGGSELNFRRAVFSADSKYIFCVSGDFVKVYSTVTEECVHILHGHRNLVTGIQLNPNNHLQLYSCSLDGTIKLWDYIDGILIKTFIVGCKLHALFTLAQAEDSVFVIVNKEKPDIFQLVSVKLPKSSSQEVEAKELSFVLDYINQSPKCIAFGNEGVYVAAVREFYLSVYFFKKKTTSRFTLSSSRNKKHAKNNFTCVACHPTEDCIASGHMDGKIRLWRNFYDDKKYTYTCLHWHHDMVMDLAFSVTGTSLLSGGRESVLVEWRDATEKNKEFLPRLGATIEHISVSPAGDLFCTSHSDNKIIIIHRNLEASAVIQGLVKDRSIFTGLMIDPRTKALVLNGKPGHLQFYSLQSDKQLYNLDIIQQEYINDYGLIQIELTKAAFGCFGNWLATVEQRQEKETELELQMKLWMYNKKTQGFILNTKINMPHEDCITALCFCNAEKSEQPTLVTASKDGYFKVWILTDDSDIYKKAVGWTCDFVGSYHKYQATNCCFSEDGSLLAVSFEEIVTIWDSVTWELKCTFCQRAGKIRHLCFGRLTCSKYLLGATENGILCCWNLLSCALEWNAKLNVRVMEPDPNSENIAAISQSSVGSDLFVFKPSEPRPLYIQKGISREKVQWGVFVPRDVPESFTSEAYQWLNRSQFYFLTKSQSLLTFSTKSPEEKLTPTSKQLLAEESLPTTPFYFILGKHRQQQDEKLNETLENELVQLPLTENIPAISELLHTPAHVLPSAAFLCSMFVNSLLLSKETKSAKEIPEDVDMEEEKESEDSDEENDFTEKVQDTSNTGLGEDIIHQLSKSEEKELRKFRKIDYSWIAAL
UniProt Q502W6, sequence (Q502W6 whole entry, looked up): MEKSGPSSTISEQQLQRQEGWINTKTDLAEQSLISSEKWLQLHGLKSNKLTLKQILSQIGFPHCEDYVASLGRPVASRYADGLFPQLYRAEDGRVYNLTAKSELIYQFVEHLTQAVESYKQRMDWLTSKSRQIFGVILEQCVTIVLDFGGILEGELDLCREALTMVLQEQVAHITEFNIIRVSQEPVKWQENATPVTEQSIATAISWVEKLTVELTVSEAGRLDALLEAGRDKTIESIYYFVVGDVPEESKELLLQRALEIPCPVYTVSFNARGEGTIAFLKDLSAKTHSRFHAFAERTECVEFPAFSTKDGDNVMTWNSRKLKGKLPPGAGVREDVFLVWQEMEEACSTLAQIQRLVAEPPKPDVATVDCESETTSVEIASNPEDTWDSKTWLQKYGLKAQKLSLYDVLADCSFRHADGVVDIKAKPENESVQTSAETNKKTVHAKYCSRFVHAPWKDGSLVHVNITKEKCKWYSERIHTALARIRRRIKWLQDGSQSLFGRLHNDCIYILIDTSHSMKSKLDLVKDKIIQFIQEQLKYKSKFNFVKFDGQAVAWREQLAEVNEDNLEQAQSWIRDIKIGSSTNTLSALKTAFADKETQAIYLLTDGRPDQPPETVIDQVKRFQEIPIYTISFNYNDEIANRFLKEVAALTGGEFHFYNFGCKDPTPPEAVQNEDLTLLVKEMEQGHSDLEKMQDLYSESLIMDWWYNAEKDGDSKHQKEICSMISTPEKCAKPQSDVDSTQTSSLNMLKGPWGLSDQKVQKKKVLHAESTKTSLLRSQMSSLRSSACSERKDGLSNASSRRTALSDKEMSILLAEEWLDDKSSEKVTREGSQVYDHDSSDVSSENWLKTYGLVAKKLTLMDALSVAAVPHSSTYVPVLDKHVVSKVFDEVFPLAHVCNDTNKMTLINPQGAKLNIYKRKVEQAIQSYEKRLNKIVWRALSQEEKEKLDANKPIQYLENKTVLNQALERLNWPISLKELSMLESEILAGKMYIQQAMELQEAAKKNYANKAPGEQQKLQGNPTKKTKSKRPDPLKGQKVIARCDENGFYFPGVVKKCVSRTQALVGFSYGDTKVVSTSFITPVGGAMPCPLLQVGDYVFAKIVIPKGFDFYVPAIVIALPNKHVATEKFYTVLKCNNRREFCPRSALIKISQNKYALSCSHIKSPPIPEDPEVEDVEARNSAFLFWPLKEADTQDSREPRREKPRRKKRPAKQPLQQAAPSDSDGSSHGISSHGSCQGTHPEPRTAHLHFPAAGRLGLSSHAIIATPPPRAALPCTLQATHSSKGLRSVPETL
UniProt Q8NE00, sequence (Q8NE00 whole entry, looked up): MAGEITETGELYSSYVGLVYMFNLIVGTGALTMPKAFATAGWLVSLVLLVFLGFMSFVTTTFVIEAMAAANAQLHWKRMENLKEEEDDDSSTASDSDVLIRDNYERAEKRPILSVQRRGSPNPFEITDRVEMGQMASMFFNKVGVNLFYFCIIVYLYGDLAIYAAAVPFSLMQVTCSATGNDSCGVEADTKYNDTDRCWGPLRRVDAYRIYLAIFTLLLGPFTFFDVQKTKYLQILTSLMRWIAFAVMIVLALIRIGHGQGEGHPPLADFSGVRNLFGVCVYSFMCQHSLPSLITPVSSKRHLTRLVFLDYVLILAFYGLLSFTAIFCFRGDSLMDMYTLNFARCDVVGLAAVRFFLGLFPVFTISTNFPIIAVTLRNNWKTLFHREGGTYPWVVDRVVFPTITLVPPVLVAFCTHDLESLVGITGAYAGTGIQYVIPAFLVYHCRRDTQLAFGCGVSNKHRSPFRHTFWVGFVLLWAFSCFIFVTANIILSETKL
UniProt Q9HCS7, sequence (Q9HCS7 whole entry, looked up): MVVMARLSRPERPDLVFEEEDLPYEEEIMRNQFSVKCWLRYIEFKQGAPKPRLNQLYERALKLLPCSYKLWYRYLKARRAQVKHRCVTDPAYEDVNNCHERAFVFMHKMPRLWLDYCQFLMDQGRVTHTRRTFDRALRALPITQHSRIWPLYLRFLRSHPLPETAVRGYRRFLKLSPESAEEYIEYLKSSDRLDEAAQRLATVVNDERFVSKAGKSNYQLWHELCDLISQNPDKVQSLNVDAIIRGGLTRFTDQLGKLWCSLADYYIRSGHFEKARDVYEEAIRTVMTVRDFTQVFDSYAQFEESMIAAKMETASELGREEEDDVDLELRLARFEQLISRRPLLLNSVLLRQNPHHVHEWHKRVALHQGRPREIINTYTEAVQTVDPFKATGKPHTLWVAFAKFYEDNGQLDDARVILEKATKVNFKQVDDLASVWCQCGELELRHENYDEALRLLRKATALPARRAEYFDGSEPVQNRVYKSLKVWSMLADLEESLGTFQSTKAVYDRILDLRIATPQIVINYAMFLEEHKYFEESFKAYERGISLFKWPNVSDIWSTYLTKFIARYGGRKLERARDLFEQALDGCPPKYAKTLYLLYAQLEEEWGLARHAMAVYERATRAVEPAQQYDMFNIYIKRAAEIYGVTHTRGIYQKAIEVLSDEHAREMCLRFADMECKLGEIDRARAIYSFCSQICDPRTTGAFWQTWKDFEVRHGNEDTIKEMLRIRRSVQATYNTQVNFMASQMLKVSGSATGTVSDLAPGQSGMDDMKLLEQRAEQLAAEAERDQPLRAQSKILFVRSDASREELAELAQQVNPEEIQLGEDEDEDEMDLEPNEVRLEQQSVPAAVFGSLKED
UniProt Q9Y5Z9, sequence (Q9Y5Z9 whole entry, looked up): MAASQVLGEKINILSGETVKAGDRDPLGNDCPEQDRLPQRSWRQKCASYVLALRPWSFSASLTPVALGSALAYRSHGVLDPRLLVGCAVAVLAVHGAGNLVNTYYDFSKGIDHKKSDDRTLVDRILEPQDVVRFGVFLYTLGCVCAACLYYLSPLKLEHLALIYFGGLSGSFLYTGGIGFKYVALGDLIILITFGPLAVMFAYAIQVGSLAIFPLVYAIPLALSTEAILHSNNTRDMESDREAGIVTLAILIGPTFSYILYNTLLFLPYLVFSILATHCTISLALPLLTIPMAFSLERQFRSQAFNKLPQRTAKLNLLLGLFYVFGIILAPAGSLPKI

Target	log2 fold change
TMEM268 isoform 3 (UniProt Q5VZI3)	-0.063
VKORC1 (UniProt Q9BQB6)	0.106
UNC119B (UniProt A6NIH7)	-0.064
UBE2D1 (UniProt P51668)	0.102
U2AF1L5 (UniProt P0DN76)	0.023
TMEM104 (UniProt Q8NE00)	-0.049
VDAC1 (UniProt C9JI87)	-0.281
TXNRD1 isoform 7 (UniProt Q16881)	-0.015
TMEM8A (UniProt Q9HCN3)	-0.095
UBE2J2 isoform 3 (UniProt Q8N2K1)	-0.01
TVP23C (UniProt Q96ET8)	-0.092
VPS72 isoform 2 (UniProt Q15906)	-0.021
WDR75 (UniProt Q8IWA0)	0.112
UBXN8 (UniProt O00124)	-0.101
TXNL4B (UniProt Q9NX01)	0.054
TSPAN13 (UniProt O95857)	-0.124
UBIAD1 (UniProt Q9Y5Z9)	0.004
UFM1 isoform 2 (UniProt P61960)	0.063
TRIM44 (UniProt Q96DX7)	0.024
XAB2 (UniProt Q9HCS7)	0.013
TUBA4A (UniProt C9JJQ8)	0.108
WARS1 (UniProt G3V227)	-0.015
VWA3B isoform 6 (UniProt Q502W6)	0.172
TRIM23 (UniProt P36406)	0.001
XIAP (UniProt P98170)	-0.036
TMEM219 (UniProt Q86XT9)	-0.241
TRIM5 (UniProt Q9C035)	-0.127
ULBP1 (UniProt Q9BZM6)	0.014

compound: Cc1ccc(-n2nc(C(C)(C)C)cc2NC(=O)Nc2ccc(OCCN3CCOCC3)c3ccccc23)cc1 [doramapimod]; experiment: as above
Outline: as §1

Target	log2 fold change
TOM1 (UniProt O60784)	0.052
VKORC1 (UniProt Q9BQB6)	0.033
UNC119B (UniProt A6NIH7)	0.263
U2AF1L5 (UniProt P0DN76)	-0.1
TMEM104 (UniProt Q8NE00)	0.112
WDR75 (UniProt Q8IWA0)	0.145
WARS1 (UniProt G3V277)	0.029
TXNL4B (UniProt Q9NX01)	0.037
UBIAD1 (UniProt Q9Y5Z9)	-0.1
TRIM44 (UniProt Q96DX7)	-0.004
WARS1 (UniProt G3V5U1)	-0.299
XAB2 (UniProt Q9HCS7)	-0.035
TUBA4A (UniProt C9JJQ8)	-0.046
VWA3B isoform 6 (UniProt Q502W6)	0.079
TRIM23 (UniProt P36406)	-0.043
TRPT1 isoform 4 (UniProt Q86TN4)	0.013

compound: Cc1ccc(C(=O)N(CCCN)[C@@H](c2nc3cc(Cl)ccc3c(=O)n2Cc2ccccc2)C(C)C)cc1 [ispinesib]; experiment: as above
Outline: as §1

Target	log2 fold change
TMEM268 isoform 3 (UniProt Q5VZI3)	-0.227
VKORC1 (UniProt Q9BQB6)	-0.108
TTC26	0.105
UNC119B (UniProt A6NIH7)	0.527 (active)
UBE2D1 (UniProt P51668)	0.056
TMEM104 (UniProt Q8NE00)	-0.34
VDAC1 (UniProt C9JI87)	-0.743 (active)
TMEM8A (UniProt Q9HCN3)	-0.065
VPS72 isoform 2 (UniProt Q15906)	0.218
WDR75 (UniProt Q8IWA0)	-0.219
UBXN8 (UniProt O00124)	-0.193
TXNL4B (UniProt Q9NX01)	-0.017
TSPAN13 (UniProt O95857)	-0.03
UBIAD1 (UniProt Q9Y5Z9)	-0.117
TRIM44 (UniProt Q96DX7)	0.03
XAB2 (UniProt Q9HCS7)	-0.223
VWA3B isoform 6 (UniProt Q502W6)	-0.266
TRIM23 (UniProt P36406)	0.115
TRIM5 (UniProt Q9C035)	-0.821 (active)
TRPT1 isoform 4 (UniProt Q86TN4)	-0.105
ULBP1 (UniProt Q9BZM6)	0.011
